pS6 MEF inh: Acumen qHTS Assay for Inhibitors of the mTORC1 Signaling Pathway in MEF (Tsc2-/-, p53-/-) Cells: Sytravon | Tsc2-/- p53-/- MEF, phospho-rpS6 immunofluorescence/PI, 24 h | Potency, µM (series often up to 38.3 µM), hits mostly inhibitors | hit rate 0.78% among 44,000 | AID 493208, 2011; also: nearly all actives have a fitted effect of over 50% in size
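Tsc2-/-, p53-/- mouse embryonic fibroblasts (empty-vector line) exposed to compound 24 hrs at 37 C, fixed, immunostained for phospho-rpS6 and counterstained with propidium iodide. Acumen laser scanning gives % positive cells from Alexa 488/PI ratio, thresholded using 7.5 nM rapamycin; PI count gives viability.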
OvCa metastasis: Primary qHTS assay for Inhibitors of ovarian cancer metastasis using an organotypic tumor microenvironment (TME) model | hit rate 0.1% among 46,000 | SKOV3ip1-GFP adhesion/invasion on 3D omental model, fluorescence | Potency, µM (highest dose often 45.8 µM), actives largely listed as inhibitors; also: nearly all actives have a fitted effect of over 65% in size
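qHTS, 4-pt dose (0.36-46 umol/L); SKOV3ip1-GFP, 1,200 cells/well, no FBS; primary omental fibroblast/mesothelial co-culture 48 h pre-grown; 2 h RT + 16 h 37 C; PBS wash, 4% PFA; GFP count 488/509 nm.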
PMP22 txn prim: Cell-based coincidence reporter assay to measure PMP22 gene transcription in S16 Pmp22-F2sN cells - Primary screen | S16 Pmp22-F2sN Schwann cells, FLuc/NLuc coincidence luminescence, 24 h | Potency, µM (titrated, usually from 57.5 µM), actives largely listed as inhibitors | hit rate 2% among 43,000; active = clear falling dose curves in both reporters; inconclusive = both reporters move, but less clearly or upward; inactive = either reporter flat; the % is the NLuc reporter signal
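S16(c9) Schwann cells with FLuc/NLuc coincidence reporter in the Pmp22 3' UTR; compounds pin-transferred, 24 h at 37C. Dual-luciferase read: FLuc first, then NLuc after Stop&Glo, each 10 min at room temperature.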
S16 viability: Cell viability qHTS assay in S16 Pmp22-F2sN cells; S16 Pmp22-F2sN Schwann cells viability, CellTiter-Glo, 24 h; Potency, µM (doses to about 57.5 µM), hits mostly cytotoxic; hit rate 0.48% among 43,000; AID 1508642, 2021; also: nearly all actives have a fitted effect of over 65% in size
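Used to flag compounds lowering reporter output through toxicity, this quantitative HTS measures ATP-based CellTiter-Glo luminescence in S16 Pmp22-F2sN Schwann cells after 24 h compound exposure at 37C.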
NLuc saturating: Biochemical NLuc saturation counterscreen for small molecule modulators of PMP22 gene expression - Nano-Glo assay | shares compounds with PMP22 txn prim | hit rate 4% among 690 | AID 1508638, 2021 | Potency, µM (top dose mostly 57.5 µM), hits mostly inhibitors | Secreted NLuc enzyme (filtered S16 cell medium), Nano-Glo luminescence
NLuc Km ctr: Biochemical coelenterazine-based NLuc counterscreen for small molecule modulators of PMP22 gene expression - Km assay. shares compounds with PMP22 txn prim. secreted NLuc enzyme, coelenterazine luminescence, Km conditions. Potency, µM (doses to about 57.5 µM), most hits filed as inhibitors. hit rate 5% among 690
FLuc ctr PMP22: Biochemical FLuc counterscreen for small molecule modulators of PMP22 gene expression | Potency, µM (doses to about 57.5 µM), usual class: inhibitors | purified P. pyralis FLuc, luminescence, 10 min | 690 tested, under 10 active | AID 1508640, 2021 | shares compounds with PMP22 txn prim
Target sequence (P08659 whole entry, looked up): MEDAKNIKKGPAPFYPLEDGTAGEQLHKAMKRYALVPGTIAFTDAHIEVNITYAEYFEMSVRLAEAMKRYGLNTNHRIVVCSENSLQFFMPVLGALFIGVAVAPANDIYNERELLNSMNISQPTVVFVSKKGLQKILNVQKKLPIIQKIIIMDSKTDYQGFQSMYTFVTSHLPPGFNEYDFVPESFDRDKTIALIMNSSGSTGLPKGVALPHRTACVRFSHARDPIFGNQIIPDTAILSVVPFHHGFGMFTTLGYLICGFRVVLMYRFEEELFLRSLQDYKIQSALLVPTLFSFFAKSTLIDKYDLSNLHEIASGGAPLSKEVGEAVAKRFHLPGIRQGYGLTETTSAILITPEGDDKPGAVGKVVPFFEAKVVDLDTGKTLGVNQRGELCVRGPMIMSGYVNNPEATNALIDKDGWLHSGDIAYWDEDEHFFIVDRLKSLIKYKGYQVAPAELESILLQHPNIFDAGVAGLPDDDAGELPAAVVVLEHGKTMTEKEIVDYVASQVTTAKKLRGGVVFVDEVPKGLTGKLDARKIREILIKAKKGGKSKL
S16 F2sN tox cnf: Cell viability qHTS assay in S16 Pmp22-F2sN cells - Confirmatory screen; shares compounds with PMP22 txn prim; S16 Schwann cells viability, CellTiter-Glo ATP luminescence, 24 h; Potency, µM (series often up to 57.5 µM), most hits filed as cytotoxic; hit rate 7% among 690
PMP22 txn cnf: Cell-based coincidence reporter assay to measure PMP22 gene transcription in S16 Pmp22-F2sN cells - Confirmatory screen; shares compounds with PMP22 txn prim; hit rate 22% among 690; Potency, µM (titrated, usually from 57.5 µM), actives largely listed as inhibitors; S16 Schwann cells Pmp22-F2sN, dual luciferase, 24 h; active = clear falling dose curves in both reporters; inconclusive = both reporters move, but less clearly or upward; inactive = either reporter flat; the % is the FLuc reporter signal
Numbers stand for hits; 0 = inactive; ? = inconclusive; - = no result shown. Sampled rows, rich in hits. Any-hit rate of the full collection: about 2.6%. Unless noted, calls follow the shape of the dose curve; as a rule, active = well fitted curve in the direction sought with a large enough effect; inconclusive = small, poorly fitted or top-dose-only effect, or another doubt; inactive = no such curve, though single readings can be large; an effect the other way counts as inactive or inconclusive.

SMILES | pS6 MEF inh | OvCa metastasis | PMP22 txn prim | S16 viability | NLuc saturating | NLuc Km ctr | FLuc ctr PMP22 | S16 F2sN tox cnf | PMP22 txn cnf
COc1cc2nc(SCC(=O)Nc3cccc(C)c3)n3nc(-c4ccccc4)nc3c2cc1OC | 0 | 0 | 0 | 0 | - | - | - | - | -
CC(C)c1ccc(C2NC(=O)c3c(sc4c3CCN(C)C4)N2)cc1 (stereo not drawn) | 0 | 0 | ? | ? | - | - | - | - | -
CCC1CN(C(=O)NCc2ccc(C)cc2)c2ccccc2O1 (stereo not drawn) | 0 | 0 | 0 | 0 | - | - | - | - | -
CCOC(=O)c1c(C)oc2nc(C)nc(NCCc3ccc(Cl)cc3)c12 | ? | 0 | 0 | 0 | - | - | - | - | -
C[C@H]1O[C@H](O[C@H]2[C@H](O)[C@@H](O)[C@@H](O[C@H]3[C@H](O)[C@@H](O)C(O)O[C@H]3CO)O[C@H]2CO)[C@H](O)[C@@H](O)[C@H]1N[C@H]1C=C(CO)[C@@H](O)[C@H](O)[C@@H]1O (stereo partly drawn) | - | 0 | - | - | - | - | - | - | -
O=C(C=Cc1ccc(/C=C/C(=O)Nc2ccc(C3=NCCN3)cc2)cc1)Nc1ccc(C2=NCCN2)cc1 | - | 0 | - | - | - | - | - | - | -
Cc1cccc(NC(=O)c2sc3nc4c(cc3c2N)CCCCCC4)c1C | ? | 0 | ? | 0 | 0 | 0 | 0 | 0 | 0
Cc1c(CN2CCN(C(=O)C(C)C)CC2)sc2c(N3CCOCC3)nc(-c3cnc(N)nc3)nc12 | - | 0 | - | - | - | - | - | - | -
COc1cccc2cc(-c3nc(C4CCC(C(=O)O)CC4)n4ncnc(N)c34)[nH]c12 (stereo not drawn) | - | 0 | - | - | - | - | - | - | -
CCN1CCN(c2cc(C)c3cc(NC(=O)/C=C/c4ccc(OCCC(C)C)cc4)ccc3n2)CC1 | 4.1µM | 0 | ? | ? | - | - | - | - | -
Cc1ccc(CCNC(=O)c2ccc(Nc3nc4ccccc4n4nnnc34)cc2)cc1 | 0 | 0 | ? | 0 | 0 | 0 | 0 | 24µM | ?
COc1ccccc1-c1nc2c(c(SCC(=O)Nc3ccc(C)c(C)c3)n1)Cc1c(CO)cnc(C)c1O2 | 0 | 0 | 17µM | 0 | ? | ? | 0 | 0 | ?
CCOC(=O)c1ccc(N2C(=O)c3n[nH]c(-c4cccs4)c3C2c2ccc(O)c(OC)c2)cc1 (stereo not drawn) | ? | 0 | 16µM | ? | ? | ? | 0 | 0 | ?
O=C(NCCCN1CCN(c2ccc(F)cc2)CC1)Nc1ccccc1Cl | 0 | ? | 13µM | 0 | ? | 0 | 0 | ? | 0
CCCNC(=O)c1ccc2c(c1)N=C(C)c1c(C)ccc(C)c1S2 | ? | 0 | 0.39µM | 0 | 0 | ? | 0 | 0 | ?
COc1cc2c(cc1OC)C(COc1ccc3c(C)cc(=O)oc3c1)N(C(=O)c1ccc(C)c(C)c1)CC2 (stereo not drawn) | ? | 0 | ? | 0 | - | - | - | - | -
CCC1CN(C(=O)NCc2ccc(F)cc2)c2cc(C)ccc2O1 (stereo not drawn) | 21µM | 0 | 0 | 0 | - | - | - | - | -
COc1ccc(CNC(=O)c2ccc3c(c2)N=C(C)c2c(C)ccc(C)c2S3)cc1 | 0 | 0 | ? | 0 | - | - | - | - | -
CCN1C(=O)c2ccccc2S(=O)c2ccc(C(=O)N3CCN(c4ccc(F)cc4)CC3)cc21 (stereo not drawn) | 0 | 0 | ? | 0 | - | - | - | - | -

Source: PubChem BioAssay (National Center for Advancing Translational Sciences (NCATS))
